Test results as given in PubChem BioAssay (NCI).
This is part of a sample that, as a whole, favours compounds with a hit. Of some 83,000 tested, about 20% had one in any assay.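 Activity criterion: percent growth below 10, measured after cells in 96-well plates were exposed to a single compound concentration for 48 hours.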

Key:
Experiment in all cases: NCI-60 one-dose screen, 48 h (100 = growth as untreated, 0 = no growth, -100 = all killed)
Settings in all cases: 10 µM unless noted
NCI-H23 lung = system: NCI-H23 lung
NCI-H226 lung = system: NCI-H226 lung
NCI-H322M lung = system: NCI-H322M lung
HOP-62 NSCLC = system: HOP-62 NSCLC
NCI-H460 lung = system: NCI-H460 lung
HOP-92 NSCLC = system: HOP-92 NSCLC
NCI-H522 lung = system: NCI-H522 lung
A549/ATCC NSCLC = system: A549/ATCC NSCLC
786-0 renal = system: 786-0 renal
COLO 205 colon = system: COLO 205 colon
DU-145 prostate = system: DU-145 prostate
K-562 leukemia = system: K-562 leukemia
MALME-3M melanoma = system: MALME-3M melanoma
MDA-MB-231 breast = system: MDA-MB-231 breast
RXF 393 renal = system: RXF 393 renal
SF-268 CNS = system: SF-268 CNS
SF-295 CNS = system: SF-295 CNS
SF-539 CNS = system: SF-539 CNS
UACC-257 melanoma = system: UACC-257 melanoma
M14 melanoma = system: M14 melanoma

Measured: growth

CCNc1cc(S(=O)(=O)O)ccc1C
inactive: NCI-H23 lung 103% | NCI-H226 lung 103% | NCI-H322M lung 112% | HOP-62 NSCLC 90.8% | NCI-H460 lung 112% | HOP-92 NSCLC 104% | NCI-H522 lung 93.3% | A549/ATCC NSCLC 81.3% | 786-0 renal 99.8% | COLO 205 colon 92.8% | DU-145 prostate 108% | K-562 leukemia 102% | MALME-3M melanoma 106% | MDA-MB-231 breast 102% | RXF 393 renal 110% | SF-268 CNS 113% | SF-295 CNS 101% | SF-539 CNS 102% | UACC-257 melanoma 83.2% | M14 melanoma 106%

C[C@H]1C=C(C[C@@H](O)CC#CC#CCCCCC[C@@H](O)[C@H]2CCC(=O)O2)C(=O)O1
inactive: NCI-H23 lung 99.9% | NCI-H226 lung 98.6% | NCI-H322M lung 114% | HOP-62 NSCLC 94.5% | NCI-H460 lung 118% | HOP-92 NSCLC 99.9% | NCI-H522 lung 78.7% | A549/ATCC NSCLC 111% | 786-0 renal 190% | COLO 205 colon 115% | DU-145 prostate 109% | K-562 leukemia 86.3% | MALME-3M melanoma 105% | MDA-MB-231 breast 96.4% | RXF 393 renal 103% | SF-268 CNS 110% | SF-295 CNS 106% | SF-539 CNS 93.1% | UACC-257 melanoma 91.8% | M14 melanoma 137%

COc1ccc(N)c(S)c1
inactive: NCI-H23 lung 92.3% | NCI-H226 lung 92.8% | NCI-H322M lung 106% | HOP-62 NSCLC 90.5% | NCI-H460 lung 106% | HOP-92 NSCLC 88.4% | NCI-H522 lung 84.5% | A549/ATCC NSCLC 77.1% | 786-0 renal 107% | COLO 205 colon 84.5% | DU-145 prostate 102% | K-562 leukemia 97.4% | MALME-3M melanoma 101% | MDA-MB-231 breast 86.7% | RXF 393 renal 111% | SF-268 CNS 105% | SF-295 CNS 100% | SF-539 CNS 101% | UACC-257 melanoma 80.5% | M14 melanoma 101%

COc1cc(/C=C2/Oc3cc4occc4c(OC)c3C2=O)ccc1OCC(=O)Nc1ccncc1
inactive: NCI-H23 lung 94.1% | NCI-H226 lung 95% | NCI-H322M lung 97.3% | HOP-62 NSCLC 85.7% | NCI-H460 lung 104% | HOP-92 NSCLC 97.4% | NCI-H522 lung 85.4% | A549/ATCC NSCLC 101% | 786-0 renal 101% | COLO 205 colon 107% | DU-145 prostate 112% | K-562 leukemia 107% | MALME-3M melanoma 110% | MDA-MB-231 breast 89.9% | RXF 393 renal 118% | SF-268 CNS 105% | SF-295 CNS 107% | SF-539 CNS 97% | UACC-257 melanoma 104% | M14 melanoma 98.8%

Nc1ccc(S(=O)(=O)Nc2ccnn2-c2ccccc2)cc1
inactive: NCI-H23 lung 107% | NCI-H226 lung 106% | NCI-H322M lung 95% | HOP-62 NSCLC 112% | NCI-H460 lung 108% | HOP-92 NSCLC 97.9% | NCI-H522 lung 101% | A549/ATCC NSCLC 97.7% | 786-0 renal 105% | COLO 205 colon 109% | DU-145 prostate 118% | K-562 leukemia 89% | MALME-3M melanoma 103% | MDA-MB-231 breast 102% | RXF 393 renal 120% | SF-268 CNS 107% | SF-295 CNS 102% | SF-539 CNS 103% | UACC-257 melanoma 103% | M14 melanoma 109%

O=C(CSc1nnc(-c2ccc(Cl)cc2)o1)Nc1ccc(C(=O)/C=C/c2ccccc2)cc1
inactive: NCI-H23 lung 93.3% | NCI-H226 lung 107% | NCI-H322M lung 90.5% | HOP-62 NSCLC 107% | NCI-H460 lung 97.7% | HOP-92 NSCLC 106% | NCI-H522 lung 86.7% | A549/ATCC NSCLC 96% | 786-0 renal 97.8% | COLO 205 colon 116% | DU-145 prostate 101% | K-562 leukemia 99.3% | MALME-3M melanoma 106% | MDA-MB-231 breast 99.1% | RXF 393 renal 112% | SF-268 CNS 103% | SF-295 CNS 105% | SF-539 CNS 106% | UACC-257 melanoma 101% | M14 melanoma 96%

CCc1c(C)c2cc3nc(NCc4ccccc4)oc3c(C)c2oc1=O
inactive: NCI-H23 lung 69.7% | NCI-H226 lung 88.1% | NCI-H322M lung 70.2% | HOP-62 NSCLC 73.7% | NCI-H460 lung 60.3% | HOP-92 NSCLC 78.1% | NCI-H522 lung 45.5% | A549/ATCC NSCLC 78.6% | 786-0 renal 44.4% | COLO 205 colon 114% | DU-145 prostate 82.9% | K-562 leukemia 89.5% | MALME-3M melanoma 51.9% | MDA-MB-231 breast 62.1% | RXF 393 renal 53.9% | SF-268 CNS 65.9% | SF-295 CNS 79.6% | SF-539 CNS 33.5% | UACC-257 melanoma 87.6% | M14 melanoma 88.3%
